{"source": "PubChem BioAssay (Tox21)", "note": "Results filed as inconclusive are left out. Entries that show only a call come without a potency. Activity calls are given as the source filed them. Calls follow the shape of the full dose curve. Peptide text beside a SMILES is read from it.", "data": [{"test": "p53 small molecule agonists, cell-based qHTS assay with rat liver microsomes (AID 1963578)", "settings": "HCT-116 p53RE-bla, beta-lactamase ratio, 16 h; series mostly up to 66 µM; activation: at the top concentration", "description": "U.S. Tox21 Program National Center for Advancing Translational Sciences [NCATS] Division of Preclinical Innovation [DPI] U.S. Environmental Protection Agency [EPA] National Institutes of Environmental Health Sciences [NIEHS] National Toxicology Program [NTP] U.S. Food and Drug Administration [FDA] Tox21 Assay Overview: p53, a tumor suppressor protein, is activated following cellular insult, including DNA damage and other cellular stresses. The activation of p53 regulates cell fate by inducing DNA repair, cell cycle arrest, apoptosis, or cellular senescence. The activation of p53, therefore, is a good indicator of DNA damage and other cellular stresses. […] The activation of the reporter gene under culture conditions can be detected by fluorescence intensity. This cell line was used to screen the Tox21 10K compound library in the condition of presence of rat liver microsomes and to identify agonists that activate the p53 signaling pathway after in vitro metabolic activation (Ooka et al., Archive of Toxicology 96:1975-1987, 2022).\nTox21 Assay Protocol Summary: The p53RE-bla cells were dispensed at 4,000cells/3ul/well in 1536-well black-clear bottom plates. After the assay plates were incubated at 37 C, 5% CO2 incubator for 5 hours, 23 nL of compounds dissolved in DMSO, positive controls or DMSO only was transferred to the assay plate. Following compound addition, 3 uL of rat liver microsomes (Molecular Toxicology, Boone, NC) at final concentration of 0.5 mg/mL and 1uL of Beta-Nicotinamide adenine dinucleotide 2-phosphate (NADPH) at final concentration of 0.5 mg/mL were transferred to the assay plate. The plates were incubated at 37 C for 16 hours. 1 uL of LiveBLAzer detection mixture was added to each well and the plates were incubated at room temperature in the dark for 2 h.", "values": [{"smiles": "CCCCCCCCCCCO", "activation": "-1.49% (inactive)"}, {"smiles": "CCCCOC(=O)c1ccc(O)cc1", "Potency": "inactive"}, {"smiles": "c1ccc2cc3ccccc3cc2c1", "Potency": "inactive"}, {"smiles": "COC(=O)CCC(=O)OC", "activation": "1.65% (inactive)"}, {"smiles": "Cc1ccc(C)c(O)c1", "Potency": "inactive"}, {"smiles": "CC(C)c1ccc(C(C)C)cc1", "Potency": "inactive"}, {"smiles": "COC(=O)c1ccc(C)cc1", "Potency": "inactive"}, {"smiles": "C=C(C)C(=O)OCCOC(=O)C(=C)C", "activation": "0.578% (inactive)"}, {"smiles": "c1ccc(Nc2ccccc2)cc1", "activation": "-0.0477% (inactive)"}, {"smiles": "C=CCOC(=O)c1ccccc1C(=O)OCC=C", "Potency": "inactive"}, {"smiles": "O=S(=O)(O)c1ccc2ccccc2c1", "Potency": "inactive"}, {"smiles": "CC1=C(/C=C/C(C)=C/C=C/C(C)=C/C(=O)Nc2ccc(O)cc2)C(C)(C)CCC1", "Potency": "inactive"}, {"smiles": "Nc1ccc(O)c(C(=O)O)c1", "Potency": "inactive"}, {"smiles": "CCc1ccc(CCOc2ccc(CC3SC(=O)NC3=O)cc2)nc1", "note": "(stereo not given)", "Potency": "inactive"}, {"smiles": "C=CC(=O)OCCC(=O)O", "Potency": "inactive"}, {"smiles": "CNC(=S)N(C)C", "Potency": "inactive"}, {"smiles": "COC(=O)c1cccc(C(=O)OC)c1", "Potency": "inactive"}, {"smiles": "Cc1ccccc1C(OCCN(C)C)c1ccccc1", "note": "(stereo not given)", "Potency": "inactive"}, {"smiles": "CCCCCCC=O", "Potency": "inactive"}, {"smiles": "CCCCCCCCOc1ccc(C(=O)c2ccccc2)c(O)c1", "Potency": "inactive"}, {"smiles": "ClC1=C(Cl)C(Cl)(Cl)C(Cl)=C1Cl", "Potency": "inactive"}, {"smiles": "C[C@](N)(Cc1ccc(O)c(O)c1)C(=O)O", "Potency": "inactive"}, {"smiles": "C=CC(=O)NC(C)(C)CS(=O)(=O)O", "Potency": "inactive"}, {"smiles": "CC1=NN(c2ccccc2)C(=O)C1", "Potency": "inactive"}, {"smiles": "CCCN(CCC)S(=O)(=O)c1ccc(C(=O)O)cc1", "Potency": "inactive"}, {"smiles": "CCCCC(CC)COC(=O)CS", "note": "(stereo not given)", "activation": "-1.4% (inactive)"}, {"smiles": "CN(C)c1nc(N(C)C)nc(N(C)C)n1", "Potency": "inactive"}, {"smiles": "O=[N+]([O-])c1cc(C(F)(F)F)ccc1Cl", "Potency": "inactive"}, {"smiles": "CC(C)OC(=O)COc1ccc(Cl)cc1Cl", "Potency": "inactive"}, {"smiles": "CC(CCl)OP(=O)(OC(C)CCl)OC(C)CCl", "note": "(stereo not given)", "Potency": "inactive"}, {"smiles": "COC(=O)[C@H](Cc1ccccc1)NC(=O)[C@@H](N)CC(=O)O", "note": "(H-Asp-Phe-OMe)", "Potency": "inactive"}, {"smiles": "CC1(C)CC(N)CC(C)(CN)C1", "note": "(stereo not given)", "Potency": "inactive"}, {"smiles": "CN(C)c1ccc(C(=C2C=CC(=[N+](C)C)C=C2)c2ccccc2)cc1", "Potency": "inactive"}, {"smiles": "COc1cc([C@H]2Oc3cc([C@H]4Oc5cc(O)cc(O)c5C(=O)[C@@H]4O)ccc3O[C@@H]2CO)ccc1O", "Potency": "inactive"}, {"smiles": "O=C1c2c(O)cccc2Cc2cccc(O)c21", "Potency": "inactive"}, {"smiles": "O=C1O[C@H]([C@@H](O)CO)C(O)=C1O", "Potency": "inactive"}, {"smiles": "C[C@H]1C[C@@H]2[C@H]([C@@H](O)C[C@@]3(C)[C@H]2CC[C@]3(O)C(=O)CO)[C@@]2(C)C=CC(=O)C=C12", "Potency": "inactive"}, {"smiles": "CCCCC1(COC(=O)CCC(=O)O)C(=O)N(c2ccccc2)N(c2ccccc2)C1=O", "Potency": "inactive"}, {"smiles": "O=C(Cl)c1c(Cl)c(Cl)c(C(=O)Cl)c(Cl)c1Cl", "Potency": "inactive"}, {"smiles": "C=C[Si](OCCOC)(OCCOC)OCCOC", "Potency": "inactive"}]}]}
